Screens (PubChem)
CHX counter – affects cycloheximide protein synthesis inhibition readout, counter-screen; cell reporter, cycloheximide protein synthesis inhibition counterscreen; max response, %; hit rate 12% among 300,000; AID 2314; in the data active = max response mostly above about 13%, no sharp cut-off; inactive = mostly below about 14%; note: read at 38.3 µM for the half of the compounds with a filed dose; 0% is about no effect
Shiga toxin inh – blocks Shiga toxin action in Vero cells; Vero cells, Shiga toxin protein synthesis inhibition reporter; inhibition, % at 38.7 µM; hit rate 9.2% among 290,000; AID 2315; in the data active = inhibition mostly above about 28%, no sharp cut-off; inactive = mostly below about 43%; note: 0% is about no effect
LmPK inh – LmPK (Leishmania mexicana) enzyme inhibition; purified LmPK, Kinase-Glo ATP luminescence, 1 h; Potency, µM (titrated, usually from 57.5 µM), without a hit: at the highest dose activity change, negative = inhibition, most hits filed as inhibitors; hit rate 0.37% among 290,000; note: potency is the fitted concentration of half-maximal effect; % is set by controls: 0 for no effect and ±100 for the full control effect
Target sequence (Q27686 whole entry, looked up): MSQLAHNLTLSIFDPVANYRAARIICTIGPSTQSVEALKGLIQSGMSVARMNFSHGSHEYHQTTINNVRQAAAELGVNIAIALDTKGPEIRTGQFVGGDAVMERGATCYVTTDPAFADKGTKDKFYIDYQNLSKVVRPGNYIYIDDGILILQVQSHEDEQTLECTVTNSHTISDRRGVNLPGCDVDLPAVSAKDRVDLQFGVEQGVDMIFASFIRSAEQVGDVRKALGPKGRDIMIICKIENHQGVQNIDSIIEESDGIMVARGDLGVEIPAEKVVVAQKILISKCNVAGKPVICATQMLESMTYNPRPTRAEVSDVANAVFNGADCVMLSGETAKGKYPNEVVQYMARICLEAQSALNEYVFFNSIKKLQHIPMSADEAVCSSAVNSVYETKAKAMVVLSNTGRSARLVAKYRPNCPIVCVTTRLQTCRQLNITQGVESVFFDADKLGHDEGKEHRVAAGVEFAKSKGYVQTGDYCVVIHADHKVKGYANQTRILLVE
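qHTS format; LmPK 0.1 nM; substrates PEP 0.5 mM and ADP 0.1 mM. One-hour room-temperature incubation, then coupled luciferase luminescence; 0.5 nM enzyme wells mark activation.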
Tb PYK inh – T. brucei pyruvate kinase inhibition; hit rate 0.12% among 410,000; Q57TT1; TbPYK enzyme, Kinase-Glo Plus ATP luminescence, 45 min; Potency, µM (top dose mostly 76.8 µM), inactives show at the top dose activity, negative = inhibition, actives largely listed as inhibitors; note: potency is the fitted concentration of half-maximal effect; % is set by controls: 0 for no effect and ±100 for the full control effect; nearly all actives have a fitted effect of over 50% in size
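Luminescent Kinase-Glo Plus end-point after 45 min room-temperature reaction of T. brucei pyruvate kinase started with 130 uM ADP (final). Buffer TEA 50 mM pH 7.2 with KCl, MgCl2, BSA, Tween-20; titration-based qHTS with fitted concentration-effect curves.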
Sm TGR inh – inhibitors of Schistosoma mansoni thioredoxin glutathione reductase; Q962Y6; AID 485364; hit rate 3% among 360,000; purified TGR, DTNB reduction, TNB absorbance 405 nm; Potency, µM (doses to about 114 µM), for the others: at the highest dose activity change, negative = inhibition, actives largely listed as inhibitors; note: potency is the fitted concentration of half-maximal effect; % is set by controls: 0 for no effect and ±100 for the full control effect; nearly all actives have a fitted effect of over 60% in size
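Kinetic colorimetric format: TGR-catalysed, NADPH-driven DTNB reduction monitored via TNB absorbance. Enzyme dispensed at 20 nM; compound exposure 15 min at room temperature before reaction start.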
Giardia FBPA inh – blocks Giardia fructose-bisphosphate aldolase activity. Potency, µM (highest dose often 59.6 µM), for the others: at the top dose activity, negative = inhibition, actives largely listed as inhibitors. A8B2U2. AID 2451. hit rate 0.71% among 290,000. purified Giardia FBPA; note: potency is the fitted concentration of half-maximal effect; % is set by controls: 0 for no effect and ±100 for the full control effect; nearly all actives have a fitted effect of over 55% in size
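Giardia FBPA (40 nM reagent) was preincubated 10 min at RT with compound (up to 57.5 uM final), then substrate plus GAPDH/TPI/NAD/arsenate coupling system with diaphorase/resazurin was added; resorufin fluorescence (525/598 nm) was read after 20 min.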
Active calls of the source: *; [ ] = dose if it differs, or a comment. Shown is part of a subset that was picked to be rich in hits. Unless noted, calls come from the whole dose curve; as a rule, active = well fitted curve in the direction sought with a large enough effect; inconclusive = small, poorly fitted or top-dose-only effect, or another doubt; inactive = no such curve, though single readings can be large; an effect the other way counts as inactive or inconclusive.

Results for CCOC(=O)c1ccc(NC(=O)CSc2nnc(-c3ccncc3)n2-c2ccccc2)cc1 ?
Tb PYK inh: 5.4%; Sm TGR inh: 9.1%

How did Nc1ccccc1C(=O)NCCN1CCNC1=O do in these assays?
CHX counter: 2.8; Shiga toxin inh: 4.1; LmPK inh: 3.7%; Tb PYK inh: 0.3%; Sm TGR inh: 6.5%; Giardia FBPA inh: 4.0%

How did CCc1cc2c(SCC(=O)O)ncnc2s1 do in these assays?
CHX counter: 5.3; Shiga toxin inh: -16.6; LmPK inh: 3.8%; Tb PYK inh: 2.8%; Sm TGR inh: 0.0%; Giardia FBPA inh: 15.6%

Results for CN1CCN(c2ncc3nc(-c4ccc(Cl)cc4)c(=O)n(Cc4ccc(F)cc4)c3n2)CC1 ?
Giardia FBPA inh: -1.7%

How did CC(=O)Nc1ccc(N=Cc2c(O)n(Cc3ccco3)c(=O)[nH]c2=O)cc1 do in these assays?
CHX counter: 1.3; Shiga toxin inh: -14.1; LmPK inh: 4.1%; Tb PYK inh: -5.2%; Sm TGR inh: 25.1µM*; Giardia FBPA inh: -8.8%

What do the screens show for `Cc1cccc(C(=O)NC2CCN(C(=O)Nc3ccccc3C)CC2)c1`?
CHX counter: 22.4; Shiga toxin inh: 3.8; LmPK inh: 4.5%; Tb PYK inh: 4.8%; Sm TGR inh: 14.2%; Giardia FBPA inh: -2.9%

Results for CC(C)(C)C(=O)OCc1nc(-c2ccc(C(F)(F)F)cc2)cs1 ?
CHX counter: 18.9*; Shiga toxin inh: 32.0; LmPK inh: -1.8%; Tb PYK inh: -20.8%; Sm TGR inh: -5.7%; Giardia FBPA inh: -5.9%

Results for CCCCNC(=S)Nc1ccc(F)cc1 ?
CHX counter: 0.4; Shiga toxin inh: 11.9; LmPK inh: -0.6%; Tb PYK inh: 2.7%; Sm TGR inh: -3.2%; Giardia FBPA inh: 3.0%

Results for O=C(OCCN1C(=O)c2ccccc2C1=O)c1ccccc1 ?
CHX counter: 23.8*; Shiga toxin inh: 17.9; LmPK inh: -13.4%; Tb PYK inh: 1.6%; Sm TGR inh: 3.4%; Giardia FBPA inh: 11.0%

How did C/C(Cn1ncc(N2CCOCC2)c(Cl)c1=O)=N\O do in these assays?
CHX counter: -1.5; Shiga toxin inh: 6.3; LmPK inh: 0.7%; Tb PYK inh: -8.9%; Sm TGR inh: -10.2%; Giardia FBPA inh: 13.4%

What do the screens show for `COc1ccc(C(=O)Nc2cccc(NC(=O)c3ccc(OC)c(OC)c3)n2)cc1OC`?
CHX counter: 22.3*; Shiga toxin inh: 39.1*; LmPK inh: 1.3%; Tb PYK inh: 6.6%; Sm TGR inh: 3.0%; Giardia FBPA inh: -7.0%

Results for O=C(COc1cccnc1[N+](=O)[O-])c1ccc(Cl)s1 ?
CHX counter: 17.7*; Shiga toxin inh: 28.7; LmPK inh: 2.9%; Tb PYK inh: -17.2%; Sm TGR inh: 2µM*; Giardia FBPA inh: inconclusive

Results for O=C(Nc1cccc(C(F)(F)F)c1)c1cc2nc(-c3ccco3)cc(C(F)(F)Cl)n2n1 ?
Tb PYK inh: 2.2%; Sm TGR inh: 4.5%

How did COc1ccc2oc(C(=O)Nc3nc4ccccc4[nH]3)c(C)c2c1 do in these assays?
CHX counter: 57.5*; Shiga toxin inh: 70.3*; LmPK inh: -28.6%; Tb PYK inh: -0.8%; Sm TGR inh: 8.6%; Giardia FBPA inh: -16.7%

How did COc1ccc(S(=O)(=O)Nc2ccccc2OC)cc1NC(=O)c1cc2ccccc2oc1=O do in these assays?
CHX counter: 38.4*; Shiga toxin inh: 148.0*; LmPK inh: -9.6%; Tb PYK inh: -1.1%; Sm TGR inh: 3.5%; Giardia FBPA inh: -1.6%

How did N#C/C(=C\c1ccccc1OCc1ccc(C(=O)O)cc1)c1ccccc1 do in these assays?
CHX counter: 1.1; Shiga toxin inh: 14.8; LmPK inh: 11.0%; Tb PYK inh: -7.1%; Sm TGR inh: 2.4%; Giardia FBPA inh: 7.5%

How did Cc1cccc(-n2c(SCC(=O)c3ccccc3)nnc2-c2ccc(Br)cc2)c1 do in these assays?
Tb PYK inh: 8.0%; Sm TGR inh: 6.6%

What do the screens show for `CCOC(=O)CN1C(=O)S/C(=C/c2ccc(C)o2)C1=O`?
CHX counter: 24.4*; Shiga toxin inh: 46.5*; LmPK inh: 2.4%; Tb PYK inh: -2.7%; Sm TGR inh: 39.8µM*; Giardia FBPA inh: -28.9%

Results for CCCCCn1cnc2sc(-c3ccccc3)cc2c1=O ?
CHX counter: 47.3*; Shiga toxin inh: 61.0*; LmPK inh: -8.0%; Tb PYK inh: 3.0%; Sm TGR inh: 2.0%; Giardia FBPA inh: 4.1%

How did CC1CCCCC1NC(=O)CCCCn1c(=O)[nH]c2ccsc2c1=O (configuration not stated) do in these assays?
CHX counter: -6.0; Shiga toxin inh: -12.3; LmPK inh: 2.6%; Tb PYK inh: -8.2%; Sm TGR inh: -0.1%; Giardia FBPA inh: -6.1%

How did O=C(O)c1ccccc1-c1ccc(/C=C2\SC(=O)N(c3ccccc3)C2=O)o1 do in these assays?
CHX counter: 14.8*; LmPK inh: 2.2%; Tb PYK inh: 0.2%; Sm TGR inh: -3.4%; Giardia FBPA inh: -3.3%

Results for Cc1ccc(NC(=O)CCSc2ccccn2)cc1 ?
CHX counter: 58.8*; Shiga toxin inh: active; LmPK inh: 0.4%; Tb PYK inh: -1.1%; Sm TGR inh: -0.3%; Giardia FBPA inh: 0.0%

Results for C#CCOCCOCCOCCNc1nc(N2CCN(C(=O)CCCCCCCCCCNC(=O)[C@H]([C@@H](C)CC)n3cc(CCCCN=C(N)N)nn3)CC2)nc(N2CCN(C(=O)CCCCCCCCCCNC(=O)[C@H]([C@@H](C)CC)n3cc(CCCCN=C(N)N)nn3)CC2)n1 ?
Sm TGR inh: 39.8µM*

Results for N#Cc1cccc(NC(=O)N2CCCC3(CCN(S(=O)(=O)c4ccccc4)CC3)C2)c1 ?
Tb PYK inh: -5.3%; Giardia FBPA inh: -19.6%

How did CCOC(=O)C(=O)NCC(c1ccco1)S(=O)(=O)c1cccs1 (configuration not stated) do in these assays?
Tb PYK inh: -0.7%; Sm TGR inh: 2.51µM*

Results for Cc1cccc(C(=O)O/N=C(\c2ccccc2)c2cccnc2)c1 ?
CHX counter: 3.3; Shiga toxin inh: -5.6; LmPK inh: 2.6%; Tb PYK inh: 6.3%; Sm TGR inh: 0.9%; Giardia FBPA inh: 0.2%

Results for CCOC(=O)c1[nH]c(C)c(C(=O)NCc2ccccc2Cl)c1C ?
Tb PYK inh: 9.3%; Sm TGR inh: 7.0%

Results for CSc1n[nH]c(NCc2ccccc2)n1 ?
CHX counter: 9.4; Shiga toxin inh: 28.8*; LmPK inh: -4.2%; Tb PYK inh: -4.6%; Sm TGR inh: 6.5%; Giardia FBPA inh: 2.8%

Results for N#Cc1nc(NCCCO)nc(Nc2ccccc2)n1 ?
Giardia FBPA inh: -1.2%

How did Cc1nnsc1C(=O)N/N=C/c1ccc(OC(F)(F)F)cc1 do in these assays?
CHX counter: 23.3*; Shiga toxin inh: 64.3*; LmPK inh: -3.4%; Tb PYK inh: -0.4%; Sm TGR inh: -0.5%; Giardia FBPA inh: 4.1%
